Laboratory results from PubChem BioAssay (Tox21).
Results filed as inconclusive are left out. Calls of active or inactive are those of the source. Unless noted, calls come from the whole dose curve; as a rule, active = well fitted curve in the direction sought with a large enough effect in the repeat runs; inconclusive = weak or mixed curves; inactive = no such curve, though single readings can be large; an effect the other way counts as inactive or inconclusive.

Experiments:
[1] = qHTS assay to test for compound auto fluorescence at 535 nm (green) in HEK293 cells (AID 720680)
[2] = qHTS assay to test for compound auto fluorescence at 460 nm (blue) in HEK293 cell free culture (AID 720681)
Method in brief: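 Test compounds were pinned into cell-free culture medium (DMEM with 10% FBS) and fluorescence was read directly at Ex/Em 405/460 nm. Signals were expressed as fluorescence equivalents of triamterene, with DMSO vehicle as control.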

[3] = qHTS assay to test for compound auto fluorescence at 535 nm (green) in HEK293 cell free culture (AID 720682)
Method in brief: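 No cells present: wells hold DMEM supplemented with 10% FBS, into which compound or vehicle is pinned. Green emission is then recorded (485 nm excitation, 535 nm emission) and scaled to fluorescein.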

[4] = qHTS assay to test for compound auto fluorescence at 590 nm (red) in HEK293 cell free culture (AID 720683)
Method in brief: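 Tox21 10K library compounds were pinned into cell-free DMEM with 10% FBS and fluorescence was read at excitation 540 nm. Activity is expressed as Rose Bengal sodium equivalency.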

[5] = qHTS assay to test for compound auto fluorescence at 590 nm (red) in HepG2 cell free culture (AID 720684)
Method in brief: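 Readout: intrinsic compound fluorescence at 590 nm emission after 540 nm excitation, scaled to Rose Bengal sodium. Matrix was cell-free MEM with 10% FBS; DMSO vehicle wells served as control.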

[6] = qHTS assay to test for compound auto fluorescence at 460 nm (blue) in HepG2 cell free culture (AID 720685)
Method in brief: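 Cell-free plates of MEM plus 10% FBS received 23 nL compound or DMSO vehicle; blue-channel (405/460 nm) intensity scored against triamterene as reference fluorophore.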

[7] = qHTS assay to test for compound auto fluorescence at 535 nm (green) in HepG2 cell free culture (AID 720686)
[8] = qHTS assay to test for compound auto fluorescence at 460 nm (blue) in HepG2 cells (AID 720687)
Method in brief: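 Cells (2,000/well in MEM with 10% FBS) attached overnight at 37 C, then were exposed to compound or DMSO for 1 hr at 37 C, 5% CO2. Fluorescence read at Ex/Em 405/460 nm, expressed as triamterene-equivalent signal.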

[9] = molecular target: Glucocorticoid receptor (Homo sapiens) (UniProt P04150); test: qHTS assay to identify small molecule agonists of the glucocorticoid receptor (GR) signaling pathway (AID 720691; active = well fitted activation curve with a large enough effect in the signal ratio in the repeat runs, not every such curve was filed as active; the % refers to the signal ratio); conditions: GR-bla HeLa, beta-lactamase reporter ratio, 18 h; activation: at 62.4 µM (top of the series)
Method in brief: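 Measures GR pathway activation through a GRE-beta-lactamase reporter stably integrated in HeLa cells, with 18 h compound treatment at 37 C and fluorescence detection using a FRET substrate.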

[10] = molecular target: Glucocorticoid receptor (Homo sapiens) (UniProt P04150); test: qHTS assay to identify small molecule antagonists of the glucocorticoid receptor (GR) signaling pathway (AID 720692; active = well fitted inhibition curve with a large enough effect in the signal ratio in the repeat runs, not every such curve was filed as active; the % refers to the signal ratio)
Method in brief: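 Tox21 10K library screened in concentration-response for blockade of dexamethasone (5 nM final)-induced GRE-bla reporter activity in HeLa cells; 18 h treatment, fluorescence read.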

[11] = qHTS assay to identify small molecule antagonists of the glucocorticoid receptor (GR) signaling pathway - cell viability counter screen (AID 720693); note: nearly all actives have a fitted effect of over 55% in size
[12] = qHTS assay for identifying genotoxic compounds that show differential cytotoxicity against isogenic chicken DT40 cell lines with known DNA damage response pathways - wild type cell line (AID 743012); note: nearly all actives have a fitted effect of over 60% in size; note: potency is the fitted concentration of half-maximal effect
Method in brief: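 Endpoint: CellTiter-Glo luminescence, 30 min RT. Cells: wild type DT40, 300/well. Exposure: compounds in DMSO, 40 h, 37 C/5% CO2, after ~0.5 h pre-incubation.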

[13] = qHTS assay for identifying genotoxic compounds that show differential cytotoxicity against isogenic chicken DT40 cell lines with known DNA damage response pathways - Rad54/Ku70 mutant cell line (AID 743015); note: nearly all actives have a fitted effect of over 60% in size
[14] = qHTS assay to identify small molecule antagonists of the androgen receptor (AR) signaling pathway - cell viability counter screen (AID 743033; note: nearly all actives have a fitted effect of over 45% in size)
[15] = qHTS assay to identify small molecule antagonists of the androgen receptor (AR) signaling pathway using the MDA cell line - cell viability counter screen (AID 743041; note: nearly all actives have a fitted effect of over 45% in size)
Method in brief: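 qHTS viability read-out; MDA-kb2 AR-luc; R1881-stimulated; 16 h exposure at 37C, 0% CO2; CellTiter-Fluor, 30 min; fluorescence intensity.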

[16] = qHTS assay for identifying genotoxic compounds that show differential cytotoxicity against isogenic chicken DT40 cell lines with known DNA damage response pathways - Rev3 mutant cell line (AID 743014); note: nearly all actives have a fitted effect of over 55% in size
[17] = molecular target: Androgen receptor (Homo sapiens) (UniProt P10275); test: qHTS assay to identify small molecule antagonists of the androgen receptor (AR) signaling pathway using the MDA cell line (AID 743042; note: nearly all actives have a fitted effect of over 55% in size)
Method in brief: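 MDA-kb2 cells (human breast carcinoma, stably carrying an MMTV-luciferase reporter responsive to AR and GR) were plated at 3,000 cells/well and preincubated 5 hr at 37C, then given compound plus R1881 agonist for 16 h. ONE-Glo luminescence was read.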

Measured: Potency

Chain of Glucocorticoid receptor (Homo sapiens) (P04150 whole entry, looked up): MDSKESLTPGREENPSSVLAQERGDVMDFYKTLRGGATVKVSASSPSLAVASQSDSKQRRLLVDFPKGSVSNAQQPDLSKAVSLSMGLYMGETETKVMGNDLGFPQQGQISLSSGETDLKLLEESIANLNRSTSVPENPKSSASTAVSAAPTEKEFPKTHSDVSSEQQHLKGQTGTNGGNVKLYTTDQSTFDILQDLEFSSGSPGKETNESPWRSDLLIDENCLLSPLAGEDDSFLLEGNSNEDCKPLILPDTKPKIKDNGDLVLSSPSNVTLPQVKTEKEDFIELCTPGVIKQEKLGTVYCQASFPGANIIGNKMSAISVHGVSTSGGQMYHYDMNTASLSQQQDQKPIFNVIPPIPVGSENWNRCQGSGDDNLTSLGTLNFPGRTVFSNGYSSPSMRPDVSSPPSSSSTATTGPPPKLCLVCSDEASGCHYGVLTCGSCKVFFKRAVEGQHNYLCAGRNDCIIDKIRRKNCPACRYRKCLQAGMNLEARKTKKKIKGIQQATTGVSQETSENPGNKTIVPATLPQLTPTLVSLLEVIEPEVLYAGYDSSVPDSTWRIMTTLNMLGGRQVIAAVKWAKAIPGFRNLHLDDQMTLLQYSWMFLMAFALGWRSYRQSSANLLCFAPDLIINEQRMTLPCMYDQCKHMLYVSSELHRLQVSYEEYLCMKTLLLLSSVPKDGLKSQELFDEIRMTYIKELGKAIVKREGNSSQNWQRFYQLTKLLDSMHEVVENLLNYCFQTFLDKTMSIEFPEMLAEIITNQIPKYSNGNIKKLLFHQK
Chain of Androgen receptor (Homo sapiens) (P10275 whole entry, looked up): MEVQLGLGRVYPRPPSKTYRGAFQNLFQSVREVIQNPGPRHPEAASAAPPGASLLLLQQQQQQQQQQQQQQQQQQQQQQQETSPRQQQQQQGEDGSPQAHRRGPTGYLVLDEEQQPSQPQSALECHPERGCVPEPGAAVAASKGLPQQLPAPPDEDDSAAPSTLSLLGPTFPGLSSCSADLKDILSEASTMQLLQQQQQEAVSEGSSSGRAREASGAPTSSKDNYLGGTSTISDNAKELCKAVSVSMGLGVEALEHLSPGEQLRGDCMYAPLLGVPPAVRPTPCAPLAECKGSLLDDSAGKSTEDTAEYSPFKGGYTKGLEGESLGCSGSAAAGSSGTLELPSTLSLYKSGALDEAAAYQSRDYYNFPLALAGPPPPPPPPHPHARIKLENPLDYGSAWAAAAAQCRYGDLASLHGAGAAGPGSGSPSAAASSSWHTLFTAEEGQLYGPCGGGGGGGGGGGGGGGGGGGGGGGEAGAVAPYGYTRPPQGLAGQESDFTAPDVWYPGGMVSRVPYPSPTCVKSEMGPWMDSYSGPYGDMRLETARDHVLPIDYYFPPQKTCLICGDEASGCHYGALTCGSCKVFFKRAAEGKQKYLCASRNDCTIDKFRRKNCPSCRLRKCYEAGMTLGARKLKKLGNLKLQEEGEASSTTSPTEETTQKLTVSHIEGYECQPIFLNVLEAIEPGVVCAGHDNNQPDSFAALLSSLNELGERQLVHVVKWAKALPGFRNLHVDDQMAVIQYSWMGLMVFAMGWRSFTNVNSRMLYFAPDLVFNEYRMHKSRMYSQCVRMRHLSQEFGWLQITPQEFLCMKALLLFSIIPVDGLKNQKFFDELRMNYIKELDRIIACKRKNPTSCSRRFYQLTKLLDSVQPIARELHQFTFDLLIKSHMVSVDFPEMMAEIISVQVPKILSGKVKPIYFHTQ

COC(=O)[C@@H](N)CS
not listed: [16] | [17]
inactive: all other assays above

CN(CC(=O)N1CCOCC1)Cc1c(Cl)cccc1NC(=O)c1ccccc1
active: [12] 23.7 µM
not listed: [13] | [16] | [17]
inactive: all other assays above

CC[C@H](C)[C@@H]1NC(=O)[C@H](Cc2ccc(O)cc2)NC(=O)[C@@H](N)CSSC[C@@H](C(=O)N2CCC[C@H]2C(=O)N[C@@H](CC(C)C)C(=O)NCC(N)=O)NC(=O)[C@H](CC(N)=O)NC(=O)[C@H](CCC(N)=O)NC1=O
not listed: [16] | [17]
inactive: all other assays above

FC(F)(F)C(F)(F)C(F)(F)C(F)(F)C(F)(F)C(F)(F)F
not listed: [16] | [17]
inactive: all other assays above

CCCCC/C=C\CCC(=O)N[C@H]1[C@H](Oc2c3cc4cc2Oc2ccc(cc2Cl)[C@@H](O[C@@H]2O[C@H](CO)[C@@H](O)[C@H](O)[C@H]2NC(C)=O)[C@@H]2NC(=O)[C@H](NC(=O)[C@@H]4NC(=O)[C@H]4NC(=O)[C@@H](Cc5ccc(c(Cl)c5)O3)NC(=O)[C@H](N)c3ccc(O)c(c3)Oc3cc(O)cc4c3)c3ccc(O)c(c3)-c3c(O[C@H]4O[C@H](CO)[C@@H](O)[C@H](O)[C@@H]4O)cc(O)cc3[C@@H](C(=O)O)NC2=O)O[C@H](CO)[C@@H](O)[C@@H]1O
not listed: [16] | [17]
inactive: all other assays above

O=C(OC1C[C@@H]2CC3C[C@H](C1)N2CC3=O)c1c[nH]c2ccccc12 (stereo partly specified)
active: [12] 26.6 µM
not listed: [13] | [16] | [17]
inactive: all other assays above

CC#CCC(C)[C@H](O)/C=C/[C@@H]1[C@H]2C/C(=C/CCCC(=O)O)C[C@H]2C[C@H]1O (stereo partly specified)
not listed: [12] | [17]
inactive: all other assays above

Cc1c(O)cc2c(c1C)O[C@](C)(CCC[C@H](C)CCC[C@H](C)CCCC(C)C)CC2
not listed: [16] | [17]
inactive: all other assays above

CCN1C(=O)NC(c2ccccc2)C1=O (stereo unspecified)
not listed: [16] | [17]
inactive: all other assays above

O=c1[nH]cnc2[nH]cc(CN3CCCCC3)c12
not listed: [16] | [17]
inactive: all other assays above

C[C@H](CSC(=O)c1ccccc1)C(=O)N1C[C@@H](Sc2ccccc2)C[C@H]1C(=O)O
not listed: [13] | [16] | [17]
inactive: all other assays above

O=C1CCC(=O)N1CO
not listed: [14] | [16] | [17]
inactive: all other assays above

O=C(NCCNCC(O)COc1ccc(O)cc1)N1CCOCC1 (stereo unspecified)
not listed: [16] | [17]
inactive: all other assays above

CCC(c1ccccc1)c1noc(CCN(CC)CC)n1 (stereo unspecified)
active: [12] 23.7 µM
not listed: [13] | [16]
inactive: all other assays above
